Measurements: the supplement of paper PMC10646978
± gives the standard deviation.

Columns and labels:
Details in all cases: modulator concentration 10 µM
[1] = test system: RAW-Dual (murine macrophage reporter line); assay: NF-kB reporter (SEAP) activity fold change vs agonist alone; higher = enhanced NF-kB activity
How it was run: (§1)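 In 384-well plates holding 50 000 RAW-Dual murine macrophage reporter cells per well, compound at 10 μM final was pre-incubated for 1 hour at 37 °C, after which a PRR agonist was added overnight. Supernatant SEAP read with QUANTI-Blue at 620 nm absorbance reported NF-κB, and Lucia luciferase read with QUANTI-Luc luminescence reported IRF. Fold change values come from dividing each reporter signal by the mean of agonist-only control wells on the same plate, averaged over replicate plates with propagated errors.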

[2] = test system: RAW-Dual (murine macrophage reporter line); assay: IRF reporter (Lucia luciferase) activity fold change vs agonist alone; higher = enhanced IRF activity
How it was run: as §1

[3] = test system: RAW-Dual (murine macrophage reporter line); assay: viability score (confluency relative to resting cells, overnight) (fraction); higher = more viable, active = viable (0.7 or more)
How it was run: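 A compound met the cutoff when both of two confluency masks exceeded 70% of resting cells. Those masks were made with IncuCyte software from IncuCyte images of RAW-Dual macrophages treated overnight at 10 μM final. This is the basis of the viability score, which is confluency relative to resting cells.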

[4] = agonist: CpG ODN 1826 0.5 ug/mL

SMILES | NF-kB reporter [1, 4] | NF-kB reporter ([1]; agonist: LPS 0.1 ug/mL) | NF-kB reporter ([1]; agonist: MPLA […]) | IRF reporter ([2]; agonist: 3'3'-cGAMP 10 ug/mL) | IRF reporter ([2]; agonist: LPS 0.1 ug/mL) | IRF reporter ([2]; agonist: MPLA […]) | viability score [3]
O=[N+]([O-])c1cc2c(cc1C=Nc1ccc(O)cc1)OCO2 | 0.842 ± 0.14 | 1.09 ± 0.17 | 1.27 ± 0.11 | 0.443 ± 0.011 | 1.19 ± 0.15 | 1.12 ± 0.22 | 1 (active)
CC(=NOCON=C(C)c1ccc(Cl)c(Cl)c1)c1ccc(Cl)c(Cl)c1 | 0.944 ± 0.057 | 0.993 ± 0.086 | 0.936 ± 0.07 | 0.974 ± 0.034 | 1.38 ± 0.14 | 1.18 ± 0.1 | 1.01 (active)
Cc1nnc(C)n1N=Cc1ccc(C(F)(F)F)cc1 | 0.898 ± 0.058 | 0.789 ± 0.061 | 0.962 ± 0.038 | 0.957 ± 0.04 | 0.909 ± 0.063 | 0.886 ± 0.093 | 0.996 (active)
c1cnn(-c2ccc(N=Nc3ccc(-n4cccn4)cc3)cc2)c1 | 0.939 ± 0.087 | 1.05 ± 0.083 | 0.966 ± 0.082 | 0.814 ± 0.037 | 1.09 ± 0.1 | 1.02 ± 0.12 | 0.996 (active)
c1cn2cc(-c3ccc4cn[nH]c4c3)nc(Nc3ccc(N4CCOCC4)cc3)c2n1 | 0.99 ± 0.24 | 0.759 ± 0.06 | 1.25 ± 0.12 | 0.24 ± 0.015 | 0.897 ± 0.12 | 1.1 ± 0.26 | 0.978 (active)
CSc1ccc(C2Nc3ccccc3-c3nnc(SCc4ccc(C)cc4)nc3O2)cc1 (stereo not drawn) | 0.817 ± 0.094 | 0.952 ± 0.047 | 1.19 ± 0.1 | 0.877 ± 0.058 | 1.08 ± 0.091 | 1.18 ± 0.14 | 1.01 (active)
O=C1C(O)=C(c2ccc([N+](=O)[O-])cc2)C(=O)c2ccccc21 | 0.967 ± 0.065 | 1.02 ± 0.1 | 0.905 ± 0.079 | 0.969 ± 0.038 | 1.53 ± 0.13 | 1.28 ± 0.23 | 1 (active)
COc1ccc(S(=O)(=O)N(CC(=O)Nc2ccccc2F)c2ccc(C)cc2)cc1OC | 0.984 ± 0.087 | 0.987 ± 0.057 | 0.933 ± 0.059 | 0.979 ± 0.024 | 1.54 ± 0.12 | 1.16 ± 0.26 | 1.01 (active)
COc1ccc(NC(=O)c2nn(-c3ccc(F)cc3)cc2OC)cc1OC | 1.07 ± 0.12 | 1.14 ± 0.094 | 0.889 ± 0.04 | 0.976 ± 0.07 | 1.23 ± 0.12 | 1.13 ± 0.24 | 0.976 (active)
